About 83,000 compounds went through this panel and 20% of them were active in at least one assay; those are over-represented in the sample as a whole.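 The endpoint reported here, percent growth, reads 100 for growth as untreated, 0 for no net growth and -100 for all cells dead.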 Active and inactive are the calls of the source. The calls were made as follows: active = growth percent below 10; inactive = the rest.
Experiments:
Test in all cases: NCI-60 one-dose screen, 48 h (100 = growth as untreated, 0 = no growth, -100 = all killed)
Conditions in all cases: 10 µM unless noted
[1] = system: SK-MEL-2 melanoma
[2] = system: EKVX NSCLC
[3] = system: SN12C renal
[4] = system: UO-31 renal
[5] = system: TK-10 renal
[6] = system: ACHN renal
[7] = system: CAKI-1 renal
[8] = system: A498 renal
[9] = system: CCRF-CEM leukemia
[10] = system: MOLT-4 leukemia

Measured: growth

COc1cccc(-c2cn3c(ccc4ccccc43)n2)c1
active: [8] -3.78%
inactive: [1] 22.1% | [2] 20.8% | [3] 40.2% | [4] 37.2% | [5] 88.8% | [6] 40.1% | [7] 32.4% | [9] 26.6% | [10] 48.7%

COc1cc2c(=O)n(CC3CCCCC3)c3c4cc[nH]c4ncc3c2cc1OC
inactive: [1] 64% | [2] 63.9% | [3] 25.7% | [4] 23.1% | [5] 49.8% | [6] 26.8% | [7] 37.7% | [9] 39.5% | [10] 49.5%
active: [8] -5.29%

COc1cc(OC)c(/C=C/S(=O)(=O)Cc2cnc(OC)c(N)c2)c(OC)c1
inactive: [1] 24.2% | [2] 37.9% | [3] 23.7% | [4] 25.5% | [5] 27.9% | [6] 25.7% | [7] 34% | [9] 15.8%
active: [8] -1.94% | [10] 1.79%

CCCCCCCCCCCCCCCCCCNC(=O)[C@H]1CSC(c2ccc(F)c(OC)c2)N1 (stereo not given in full)
inactive: [4] 45.5% | [6] 30.3%
active: [1] -94.1% | [2] -57.5% | [3] -79.2% | [5] 6.86% | [7] -76.8% | [8] 6.25% | [9] -36.8% | [10] -14.9%

COc1cc(OC)c(/C=C/C(=O)c2c(OC)cc(OC)cc2OC)c(OC)c1
active: [1] 6.13% | [7] 7.16% | [8] 7.18% | [9] 6.27% | [10] -2.79%
inactive: [2] 38.2% | [3] 22.6% | [4] 30.3% | [5] 46.8% | [6] 35.9%

COc1ccc(/C=N\NC(=O)CN2CCN(c3cc4c(cc3F)c(=O)c(C(=O)N/N=C/c3ccc(OC)cc3)cn4C3CC3)CC2)cc1
inactive: [1] 103% | [2] 71.7% | [3] 79% | [4] 57.6% | [5] 100% | [6] 89.7% | [7] 95.1% | [8] 73.6% | [9] 81.5% | [10] 60%

COc1cccc(-c2nc3sccn3c2-c2ccnc(NCCCNS(=O)(=O)c3ccccc3)c2)c1
inactive: [1] 27.4% | [2] 42.7% | [3] 31.4% | [5] 88.2% | [6] 26.9% | [7] 27.8% | [8] 57.9% | [9] 12.3% | [10] 14.1%
active: [4] 9.36%

O=[N+]([O-])c1cccc(-c2nc3sccn3c2-c2ccnc(NCCCNS(=O)(=O)c3ccc(Br)cc3)n2)c1
inactive: [1] 47% | [2] 59.4% | [3] 53% | [4] 22.7% | [5] 102% | [6] 46.7% | [7] 41.4% | [8] 52.8% | [9] 18.6% | [10] 19.7%

COCCCNc1nc(NC(=O)c2ccc(F)cc2C)cc(-c2cccnc2)n1
inactive: [1] 95.6% | [2] 108% | [3] 91.1% | [4] 88.5% | [5] 111% | [6] 109% | [7] 99.1% | [8] 85.4% | [9] 96.5% | [10] 93.9%

Oc1cc(O)c2c(=S)cc(-c3ccc(Cl)cc3)oc2c1
active: [1] 4.4%
inactive: [2] 70.2% | [3] 25.5% | [4] 18% | [5] 58.9% | [6] 23.6% | [7] 76.5% | [8] 59.1% | [9] 15.8% | [10] 24.1%

CCOC(=O)CC(=O)c1c(C)cc(C)cc1C
inactive: [1] 93.4% | [2] 105% | [3] 94.1% | [4] 92.9% | [5] 116% | [6] 83.7% | [7] 97% | [8] 96.8% | [9] 90.9% | [10] 78.7%

C[C@@H]1CCC2=C(CCC[C@]2(C)C(=O)O)[C@@]1(C)CCc1ccoc1
inactive: [1] 92.1% | [2] 101% | [3] 89.6% | [4] 87.7% | [5] 92.3% | [6] 101% | [7] 99.6% | [8] 83.3% | [9] 102% | [10] 113%

c1ccc2c(Nc3cccc4ccccc34)cccc2c1
inactive: [1] 38.6% | [2] 78.1% | [3] 58.8% | [4] 41.3% | [5] 81.3% | [6] 79.1% | [7] 40.3% | [8] 81.2% | [9] 59.8% | [10] 30.5%

CN1CCN(Cc2ccc(NC(=O)c3[nH]ncc3Nc3ccnc4ccsc34)cc2)CC1
active: [10] 2.39%
inactive: [1] 64.9% | [2] 41.1% | [3] 21.3% | [4] 44.5% | [5] 58.6% | [6] 13.5% | [7] 59.3% | [8] 17% | [9] 11%

C(=N\Nc1nnn(Cc2ccccc2)n1)/c1ccccc1
inactive: [1] 34% | [2] 57.6% | [3] 67.5% | [4] 61.2% | [5] 76.6% | [6] 67.2% | [7] 95.2% | [8] 38.2% | [9] 35% | [10] 38.2%

CN(C)c1ccc(C2Nc3ccccc3-n3cccc32)cc1 (stereo not given)
inactive: [1] 118% | [2] 87.8% | [3] 89.5% | [4] 64.2% | [5] 55.7% | [6] 86.6% | [7] 83.3% | [8] 113% | [9] 109% | [10] 104%

Cc1ccccc1CCO
inactive: [1] 86.3% | [2] 105% | [3] 107% | [4] 88.8% | [5] 82.4% | [6] 98.4% | [7] 100% | [8] 96.5% | [9] 116% | [10] 111%

Cc1ccc(Nc2nc(N)nc(Nc3ccc4ccccc4c3)n2)cc1
inactive: [1] 50.6% | [2] 72.1% | [3] 40.3% | [4] 46.4% | [5] 69% | [6] 46.6% | [7] 30.3% | [8] 17.6% | [9] 27.8% | [10] 47.9%

COc1ccc(S(=O)(=O)NCCCNc2cc(-c3c(-c4cccc(OC)c4)nc4sccn34)ccn2)cc1
inactive: [1] 53.3% | [2] 48.4% | [3] 36% | [4] 18% | [5] 73.4% | [6] 33.2% | [7] 32% | [8] 36.7% | [9] 26.5% | [10] 19.2%

COc1cc(NCCCCN=C(N)N)c2ncccc2c1
inactive: [1] 27.3% | [2] 65.2% | [4] 90.3% | [5] 70.9% | [6] 93.6% | [7] 98.2% | [8] 74.5% | [9] 90.7% | [10] 67.5%
active: [3] -14.5%

CN1CCN(Cc2ccc(NC(=O)c3cncc(C#Cc4c(N)ncc5ccc(C#N)cc45)c3)cc2C(F)(F)F)CC1
active: [2] -55.3% | [3] 6.26% | [4] -88.5% | [6] -92.8% | [9] -14.2% | [10] -21.3%
inactive: [1] 57.4% | [5] 18.3% | [7] 58.3% | [8] 43.3%

CC1CN(C(C)C)C(=S)N(c2ccccc2)C1=O (stereo not given)
inactive: [1] 98.5% | [2] 88.6% | [3] 101% | [4] 84.6% | [5] 112% | [6] 100% | [7] 68.9% | [8] 101% | [9] 90.6% | [10] 90%

COc1ccccc1/C=C(/C(=O)c1ccccc1)c1ccccc1
inactive: [1] 94.5% | [2] 109% | [3] 102% | [4] 75.4% | [5] 119% | [6] 99.8% | [7] 92.8% | [8] 111% | [9] 104% | [10] 75.1%

O=C1c2ccccc2-c2nccc3cc(Cl)nc1c23
inactive: [1] 22.2% | [5] 61.1% | [7] 32.9% | [8] 90.2% | [9] 19.4% | [10] 26%
active: [2] -17.3% | [3] -30.7% | [4] -18.5% | [6] -46.4%

COc1cc(-c2nc3ccccc3s2)ccc1NC(=O)COc1ccc(Cl)cc1
active: [7] 6.38%
inactive: [1] 78.5% | [2] 57.4% | [3] 58.6% | [4] 47.3% | [5] 35.6% | [6] 40% | [8] 97.3% | [9] 98.5% | [10] 86%

CCN(C(=O)CN1CCN(c2cc3c(cc2F)c(=O)c(C(=O)O)cn3CC)CC1)c1nc(-c2ccccc2)cs1
inactive: [2] 21.2% | [4] 12.4% | [5] 14.6% | [7] 11.7% | [9] 14% | [10] 11.4%
active: [1] -15.3% | [3] 2.74% | [6] 8.13% | [8] -6.64%

CC[C@@H](C)OC(=O)c1nn(C(C)=O)c2ccccc12
inactive: [1] 107% | [2] 101% | [3] 102% | [4] 92.9% | [5] 105% | [6] 108% | [7] 97.8% | [8] 99.2% | [9] 103% | [10] 123%

Source: PubChem BioAssay (NCI)
